This is a sample that favours compounds with a hit; in the whole collection about 1.6% have one here.
KCNQ2 inh: rat KCNQ2 potassium channel inhibitors, primary screen, cell-based, CHO-K1, FluxOR thallium flux, B-score; Potassium voltage-gated channel subfamily KQT member 2 (Rattus norvegicus), O88943; 20 min; stronger effect = lower value; B-score at 10 µM; hit rate 1.1% among 310,000;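 active = fluorescence ratio B-score at most minus 3 library SDs, with starting brightness B-score within 2 library SDs, cut at about -5.5 in these data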
KCNQ2 pot: potentiators of rat KCNQ2 potassium channel. B-score at 10 µM. CHO-K1 KCNQ2, FluxOR thallium flux fluorescence; stronger effect = higher value. hit rate 0.54% among 310,000. Potassium voltage-gated channel subfamily KQT member 2 (Rattus norvegicus), O88943;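 active = fluorescence ratio B-score at least 3 SD of library B-scores, with initial fluorescence B-score within 3 of them, cut at about 5.3 in these data; same plate scores as AID 2156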;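 note: B-score of peak minus minimum over baseline fluorescence ratio after K+ and Tl+ stimulus; positive B-score means potentiation of KCNQ2 with more thallium influx and brighter signal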
Kir21 conf inh: mouse Kir2.1 channel blockers, retest, confirmation, cell-based, FluxOR thallium flux, duplicate; Tl flux remaining, % of negative control (stronger effect = lower value), % at 10 µM; Kir2.1-expressing cells, FluxOR thallium flux fluorescence; stronger effect = lower value; hit rate 41% among 2,300; shares compounds with KCNQ2 pot;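 active = Primary-screen hit whose thallium flux fell at least 3 control SD below untreated wells in both duplicates, with normal baseline fluorescence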;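 note: 0% = blank wells without stimulus and 100% = stimulated no-compound controls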
HEK293 Tl flux: parental HEK293 activity in Kir2.1 inhibitor counter-screen. shares compounds with KCNQ2 pot. hit rate 19% among 2,300. AID 2105. FluxOR signal as % of negative control (100 = no effect), % at 10 µM. parental HEK293 cells, FluxOR thallium flux fluorescence; 0% = unstimulated blank wells;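 active = dye signal at least 3 control SD above or below untreated wells in both duplicates, raw fluorescence within 3, either direction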;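 note: percent is based on the flux ratio of peak minus minimum fluorescence over baseline F0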
CHO-K1 ctr: nonspecific thallium flux increase in parental CHO-K1, confirmation, counter-screen for KCNQ2 potentiator project, cell-based, FluxOR thallium flux, duplicate; shares compounds with KCNQ2 pot; parental CHO-K1 cells, FluxOR thallium flux fluorescence; zero = vehicle mean+3SD, 100% = vehicle-minus-blank window; hit rate 43% among 1,200; activity increase over 3SD of controls, % at 10 µM;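 active = signal rise of at least 3 SD above the untreated control mean, in both duplicate wells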;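 note: counter screen of KCNQ2 potentiator hits so any rise reflects channel-independent effects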
KCNQ1 pot spec: human KCNQ1 channel potentiation off-target, confirmation, selectivity assay for KCNQ2 potentiator project, cell-based, CHO, FluxOR thallium flux; shares compounds with KCNQ2 pot; CHO KCNQ1 stable, FluxOR thallium flux fluorescence; beyond 3SD, as % of vehicle-control signal; activation over 3SD threshold, % at 10 µM; hit rate 28% among 1,200;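 active = fluorescence ratio rise of at least 3 SD of vehicle wells above their mean, in both replicate wells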;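 note: 0% = vehicle mean plus 3 SD and 100% = vehicle minus unstimulated blank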
Target sequence (P51787 whole entry, looked up): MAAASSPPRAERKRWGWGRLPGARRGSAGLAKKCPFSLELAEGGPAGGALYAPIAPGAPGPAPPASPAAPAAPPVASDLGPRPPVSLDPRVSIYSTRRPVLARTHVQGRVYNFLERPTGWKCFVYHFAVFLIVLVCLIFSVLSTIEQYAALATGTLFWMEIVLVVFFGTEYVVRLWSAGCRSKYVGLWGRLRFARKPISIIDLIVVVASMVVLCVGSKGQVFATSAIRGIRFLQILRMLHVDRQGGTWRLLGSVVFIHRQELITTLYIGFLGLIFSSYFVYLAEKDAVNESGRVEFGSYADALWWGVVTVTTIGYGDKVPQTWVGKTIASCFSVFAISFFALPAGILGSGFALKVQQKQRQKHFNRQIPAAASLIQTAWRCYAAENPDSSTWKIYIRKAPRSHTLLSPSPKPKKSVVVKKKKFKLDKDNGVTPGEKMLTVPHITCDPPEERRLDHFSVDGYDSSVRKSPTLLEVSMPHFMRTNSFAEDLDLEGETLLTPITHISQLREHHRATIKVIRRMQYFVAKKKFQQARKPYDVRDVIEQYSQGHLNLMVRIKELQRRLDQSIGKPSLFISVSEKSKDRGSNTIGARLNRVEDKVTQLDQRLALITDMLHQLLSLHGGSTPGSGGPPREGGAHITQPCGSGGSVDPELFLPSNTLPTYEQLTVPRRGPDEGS
KCNQ2 pot confirm: rat KCNQ2 channel potentiators, confirmation, cell-based, CHO, FluxOR thallium flux, duplicate. potentiation, less the hit threshold, % at 10 µM. CHO-KCNQ2 cells, FluxOR thallium flux fluorescence. shares compounds with KCNQ2 pot. hit rate 68% among 1,200;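 active = fluorescence ratio rising 3 SD or more over the vehicle control mean in both replicates, plus primary screen hit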;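 note: peak minus minimum thallium fluorescence divided by baseline after K/Tl stimulus; 0% = vehicle mean plus 3 SD and 100% = vehicle minus unstimulated blank difference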
Kir2-1 sel: mouse Kir2.1 channel activation off-target, confirmation, selectivity assay for KCNQ2 potentiator project, cell-based, HEK293, FluxOR thallium flux | shares compounds with KCNQ2 pot | HEK293 Kir2.1, FluxOR thallium flux fluorescence | activity over 3SD threshold, % at 10 µM | hit rate 2% among 1,200 | AID 2345, 2010;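 active = fluorescence ratio rise of at least 3 SD above the vehicle-control mean, seen in both replicates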;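 note: 0% = vehicle mean plus 3 SD and 100% = vehicle minus no-stimulus blank window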
KCNQ2 W236L pot: potentiators of retigabine-insensitive KCNQ2 W236L, mechanism study for KCNQ2 potentiator project, cell-based, rat KCNQ2 W236L, CHO, automated patch clamp | shares compounds with KCNQ2 pot | automated patch clamp current | current increase over 3SD of negative controls (%), stronger effect = higher value, % at 25 µM | hit rate 10% among 940 | AID 2558, 2010;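 active = current increase at least 3 SD of the untreated controls above them in both duplicate recordings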
The depositor's hits bear a star; i = inactive; x = no result shown.

SMILES | KCNQ2 inh | KCNQ2 pot | Kir21 conf inh | HEK293 Tl flux | CHO-K1 ctr | KCNQ1 pot spec | KCNQ2 pot confirm | Kir2-1 sel | others
COc1ccccc1NC(=O)CNC(=O)Cn1cnc2sc(C)c(C)c2c1=O | i | x | x | x | x | x | x | x
COC(=O)c1ccc(/C=N/N2CCN(Cc3ccccc3Cl)CC2)cc1 | i | x | x | x | x | x | x | x
O=C(CSc1nc(O)cc(=O)[nH]1)N1c2ccccc2CCc2ccccc21 | i | 1.8 | x | x | x | x | x | x
CCN1CCN(c2ccc(S(=O)(=O)N3CCOCC3)cc2NC(=O)C(C)Oc2ccc(Cl)cc2)CC1 (configuration not stated) | i | 0.11 | x | x | x | x | x | x
CCC(=O)N(CCC(c1ccccc1)c1ccco1)Cc1cccs1 (configuration not stated) | -14* | -14 | 62%* | i | x | x | x | x
O=C(CSc1nnc2c(n1)[nH]c1ccccc12)NCc1ccccc1F | i | 0.48 | x | x | x | x | x | x
CCOC(=O)COc1nc2c(c(-c3ccco3)c1C#N)CCc1ccccc1-2 | i | 10* | i | i | 48* | 84* | -11 | -28 | KCNQ2 W236L pot=i
CCOc1ccc(N2CC(C(=O)N3CCN(c4ccccn4)CC3)CC2=O)cc1 (configuration not stated) | i | 0.92 | x | x | x | x | x | x
CC(C)Oc1ccc(CN2CCC(n3nccc3NC(=O)CCc3ccccc3)CC2)cc1 | i | 0.3 | x | x | x | x | x | x
Cc1cccc(C)c1NC(=O)c1ccc(-n2cnnn2)cc1 | i | 13* | i | i | -7 | -15 | -22 | -37
COc1ccc(Cl)c(N2CCN(CCCNC(=O)Nc3ccc(C)cc3)CC2)c1 | i | x | 70%* | i | x | x | x | x
Cc1cccc(C(=O)NC(=S)Nc2c(C)n(C)n(-c3ccccc3)c2=O)c1 | i | x | x | x | x | x | x | x
CCOc1ccc(CCNC(=O)CCC(=O)N2CCOc3ccccc32)cc1OCC | i | x | x | x | x | x | x | x
O=C(C1=C(Nc2ccccc2)c2ccccc2S(=O)(=O)N1)c1ccccc1 | i | 0.03 | x | x | x | x | x | x
Cc1cc(C)c(OCCCNCc2ccccc2)c(Br)c1 | i | x | 12%* | i | x | x | x | x
CN(c1ccccc1)S(=O)(=O)c1cccc(NC(=O)CSc2nncn2C)c1 | i | 0.07 | x | x | x | x | x | x
COc1cccc2sc(Nc3nc(-c4ccccn4)cs3)nc12 | i | 21* | i | i | -10 | -13 | -89 | -45 | KCNQ2 W236L pot=i
NC(=O)NC(=O)COC(=O)CCSc1ccccc1 | i | 0.5 | x | x | x | x | x | x
CC(C)(C)N/C=C(\C#N)S(=O)(=O)c1ccc(Br)cc1 | i | 0.37 | x | x | x | x | x | x
CC(=O)NC(=S)Nc1ccc2oc(=O)ccc2c1 | i | x | x | x | x | x | x | x
c1nc2nc3c(c(N4CCOCC4)n2n1)CCCC3 | i | 17* | i | i | x | x | x | x
C/C(=N\NC(=O)c1ccc(NS(=O)(=O)c2cccs2)cc1)c1ccc(O)cc1O | i | x | x | x | x | x | x | x
CNS(=O)(=O)c1cc(C(=O)OCC(=O)NC2CCCc3ccccc32)ccc1Cl (configuration not stated) | i | x | x | x | x | x | x | x
CC(C)=C(NC(=O)c1ccccc1)C(=O)Nc1ccc(C(=O)O)cc1 | i | 0.71 | x | x | x | x | x | x
O=C(COC(=O)c1cc(=O)[nH]c2ccccc12)c1cccs1 | i | x | x | x | x | x | x | x
SMILES | KCNQ2 inh | KCNQ2 pot | Kir21 conf inh | HEK293 Tl flux | CHO-K1 ctr | KCNQ1 pot spec | KCNQ2 pot confirm | Kir2-1 sel | others
Cc1ccccc1NC(=S)NC(=O)c1cc(-c2ccccc2)nc2ccccc12 | i | 6.2* | i | i | -11 | 8.8* | -22 | -18
N=c1c2c(ncn1Cc1ccco1)Oc1ccc3ccccc3c1C2c1ccccc1 (configuration not stated) | i | 2.1 | x | x | x | x | x | x
Cc1ccc(NC(=O)/C(=C/c2ccco2)c2ccccc2)c(C)c1 | i | x | x | x | x | x | x | x
Oc1c(CN2CCOCC2)cc(COCc2ccccc2)c2cccnc12 | i | 11* | i | i | -18 | -25 | 26* | -41 | KCNQ2 W236L pot=i
CC1=NN(C(=O)c2ccccc2)C(O)(c2ccc(Br)cc2)C1 (configuration not stated) | i | 1.1 | x | x | x | x | x | x
CC(=O)Nc1ccc(NC(=O)CSc2ncc(C(=O)Nc3ccc(F)cc3)c(=O)n2C)cc1 | i | x | x | x | x | x | x | x
Cc1nc2sc3c(c2c(=O)[nH]1)CCCCC3 | i | x | x | x | x | x | x | x
O=c1nc2n(c3ccc([N+](=O)[O-])cc13)CCCCC2 | i | x | x | x | x | x | x | x
CCCn1c(=S)[nH]c2sc3c(c2c1=O)CCCC3 | i | 10* | i | 342%* | -5 | 40* | 27* | -6 | KCNQ2 W236L pot=i
COc1cc2ccc(=O)oc2c(CC=C(C)C)c1OC | i | 0.11 | x | x | x | x | x | x
O=C(c1ccccc1)c1ccc(OCC(O)CNCc2cccc(Cl)c2)cc1 (configuration not stated) | i | x | 48%* | i | x | x | x | x
N=c1n(CCN2CCCCC2)c2ccccc2n1CC(O)c1cccc(Br)c1 (configuration not stated) | i | x | 40%* | i | x | x | x | x
Cc1cc(NC(=O)COC(=O)C(Nc2ccc(C(F)(F)F)cc2Cl)C(C)C)no1 (configuration not stated) | i | x | x | x | x | x | x | x
O=C(Nc1scc(-c2ccc(Br)cc2)c1C(=O)O)c1ccccc1F | i | 5.3* | i | 186%* | -10 | -13 | 34* | -28 | KCNQ2 W236L pot=i
